Data: PubChem BioAssay (Tox21)
Values joined by “and” are separate entries in the source; they are usually repeats but may differ in a detail not shown here. Identical values can stand only once. Records with an inconclusive call do not appear. Entries that show only a call come without a potency. A structure can be active in one record and inactive in another. Active and inactive are the calls of the source. Calls come from the whole dose curve; as a rule, active = well fitted activation curve with a large enough effect in the repeat runs; inconclusive = weak or mixed curves; inactive = flat fitted curve, though single readings scatter.

Test: A CellTox Green Cytotoxicity Assay to monitor cytotoxicity in HepG2 cells - 24 hour (AID 1224878); note: nearly all actives have a fitted effect of over 45% in size
Conditions: CellTox Green fluorescence; series mostly up to 76.8 µM; cytotoxicity: at the top concentration
Text: National Center for Advancing Translational Sciences [NCATS]
NIH Chemical Genomics Center [NCGC]
U.S. Environmental Protection Agency [EPA]
National Institutes of Environmental Health Sciences [NIEHS]
National Toxicology Program [NTP]
Cell-based models are critical for drug discovery. Determining the natural cytotoxic effects resulting from test compounds is an essential research activity. A CellTox Green Cytotoxicity Assay to monitor cytotoxicity in real time of continues cell culture during 40 hours of the compound treatment was used to screen Tox21 10K library compounds in HepG2 cells. CellTox Green Cytotoxicity Assay is a nonlytic, homogeneous, biofluorescent method to measure cytotoxicity in cell culture after experimental manipulation. The assay system uses a proprietary asymmetric cyanine dye that is excluded from viable cells but preferentially stains the dead cell's DNA. […] Viable cells produce no appreciable increases in fluorescence. Therefore, the fluorescence signal produced by the binding interaction with dead cell DNA is proportional to cytotoxicity.
The mixture of HepG2 cell suspension and reagents were dispensed at 600cells/6 ul/well in 1536-well tissue culture treated black solid bottom plates using a Multidrop dispenser. After the assay plates were incubated at a 37 C/5% CO2 incubator for 5 hours, 23 nL of compounds dissolved in DMSO, positive and negative controls was transferred to the assay plate by a pintool work station. The plates were incubated at 37 C for 40 hours. The fluorescence intensity were measured at 0h, 8h, 16h, 24h, 32h and 40h time points using ViewLux plate reader during compound treatment.
Potency is the fitted concentration of half-maximal effect.

Row | SMILES | Potency | cytotoxicity
1 | O=[N+]([O-])c1ccc(Cl)c(Cl)c1 | inactive | 
2 | CN(C)NC(=O)CCC(=O)O | inactive | 
3 | CNCC(O)c1ccc(O)cc1 (stereo not given) | inactive | 
4 | CCNc1nc(Cl)nc(NC(C)C)n1 | inactive | 
5 | CN(C)C(=O)Nc1cccc(C(F)(F)F)c1 | inactive | 
6 | OCCCCO | inactive | 
7 | O=C(O)COc1ccccc1 | inactive | 
8 | C=CC(=O)OCCCCCC(C)C | inactive | 
9 | CNC(=O)O/N=C/C(C)(C)SC | inactive | 
10 | O=C(O)Cc1ccccc1 | inactive | 
11 | CCCOC(=O)c1ccccc1C(=O)OCCC | inactive | 
12 | C=CC(=O)OCC(CC)CCCC (stereo not given) | inactive | 
13 | CC(=O)/C=C/c1ccccc1 | inactive | 
14 | OCc1ccco1 | inactive | 
15 | CC[N+](=O)[O-] | inactive | 
16 | Cc1cc(Cl)ccc1OC(C)C(=O)O (stereo not given) | inactive | 
17 | Cc1ccc(N)cc1 | inactive | 
18 | Cc1cccc(N)c1C | inactive | 
19 | O=C(O)C(Br)Br | inactive | 
20 | NNc1ccccc1 | inactive | 

Row | SMILES | Potency | cytotoxicity
21 | C=CCN=C=S | inactive | 
22 | CC12CC1(C)C(=O)N(c1cc(Cl)cc(Cl)c1)C2=O (stereo not given) | inactive | 
23 | Nc1nc(N)nc(NC2CC2)n1 | inactive | 
24 | COC(=O)Nc1cccc(OC(=O)Nc2cccc(C)c2)c1 |  | 22.8% (inactive)
25 | O=[N+]([O-])c1cc([As](=O)(O)O)ccc1O | inactive | 
26 | N#Cc1cccc(C#N)c1 | inactive | 
27 | O=C/C=C/c1ccccc1 | inactive | 
28 | Oc1ccc(Cl)cc1 | inactive | 
29 | CNC(=O)O/N=C/C(C)(C)S(C)=O (stereo not given) | inactive | 
30 | Cc1ccccc1N | inactive | 
31 | Cc1ccc(O)c(C)c1 | inactive | 
32 | O=C(O)CCCc1ccc(N(CCCl)CCCl)cc1 | inactive | 
33 | CCOP(=S)(OCC)Oc1cc(C)nc(C(C)C)n1 | inactive | 
34 | CN(C)CCC#N | inactive | 
35 | CN1C(=O)CCS(=O)(=O)C1c1ccc(Cl)cc1 (stereo not given) | inactive | 
36 | COc1nc(NC(C)C)nc(NC(C)C)n1 | inactive | 
37 | Oc1c(Br)cc(Br)cc1Br | inactive | 
38 | CNc1cnn(-c2cccc(C(F)(F)F)c2)c(=O)c1Cl | inactive | 
39 | Sc1ccccc1 | inactive and 43.6 µM (active) | 
40 | CN(C)C(=O)Cl | inactive | 
